Compound activity deposited in PubChem BioAssay by Johns Hopkins Ion Channel Center.
This is a sample that favours compounds with a hit; in the whole collection about 1.6% have one here.
KCNQ2 inh = rat KCNQ2 potassium channel inhibitors, primary screen, cell-based, CHO-K1, FluxOR thallium flux, B-score | 20 min; hits give low values | B-score at 10 µM | 310,000 tested, 1.1% active;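 active means fluorescence ratio B-score at most minus 3 library SDs, with starting brightness B-score within 2 library SDs, cut at about -5.5 in these data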
KCNQ2 enhance = potentiators of rat KCNQ2 potassium channel; Potassium voltage-gated channel subfamily KQT member 2 (Rattus norvegicus), O88943; CHO-K1 KCNQ2, FluxOR thallium flux fluorescence; hits give high values; B-score at 10 µM; 310,000 tested, 0.54% active; AID 2239, 2010;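 active means fluorescence ratio B-score at least 3 SD of library B-scores, with initial fluorescence B-score within 3 of them, cut at about 5.3 in these data; same plate scores as AID 2156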;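 further: B-score of peak minus minimum over baseline fluorescence ratio after K+ and Tl+ stimulus; positive B-score means potentiation of KCNQ2 with more thallium influx and brighter signal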
Kir21 confirm = mouse Kir2.1 channel blockers, retest, confirmation, cell-based, FluxOR thallium flux, duplicate; shares compounds with KCNQ2 enhance; Kir2.1-expressing cells, FluxOR thallium flux fluorescence; hits give low values; Tl flux remaining, % of negative control (hits give low values), % at 10 µM; 2,300 tested, 41% active; AID 2032, 2009;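 active means Primary-screen hit whose thallium flux fell at least 3 control SD below untreated wells in both duplicates, with normal baseline fluorescence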;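 further: 0% = blank wells without stimulus and 100% = stimulated no-compound controls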
Target sequence (P35561 whole entry, looked up): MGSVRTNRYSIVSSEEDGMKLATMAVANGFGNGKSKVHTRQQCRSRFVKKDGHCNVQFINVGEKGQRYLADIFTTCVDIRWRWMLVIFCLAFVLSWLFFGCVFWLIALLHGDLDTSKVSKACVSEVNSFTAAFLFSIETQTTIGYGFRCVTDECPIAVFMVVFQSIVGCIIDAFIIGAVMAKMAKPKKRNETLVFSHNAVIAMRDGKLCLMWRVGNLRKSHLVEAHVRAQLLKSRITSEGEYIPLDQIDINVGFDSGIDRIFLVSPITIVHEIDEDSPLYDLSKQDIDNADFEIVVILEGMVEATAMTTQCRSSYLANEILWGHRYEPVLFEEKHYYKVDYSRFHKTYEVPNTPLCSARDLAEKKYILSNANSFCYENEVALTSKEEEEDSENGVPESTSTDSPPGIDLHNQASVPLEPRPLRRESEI
HEK293 Tl flux = alters thallium flux in parental HEK293 cells, Kir2.1 counter-screen; shares compounds with KCNQ2 enhance; FluxOR thallium flux fluorescence; 0% = unstimulated blank wells; FluxOR signal as % of negative control (100 = no effect), % at 10 µM; 2,300 tested, 19% active;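 active means dye signal at least 3 control SD above or below untreated wells in both duplicates, raw fluorescence within 3, either direction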;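 further: percent is based on the flux ratio of peak minus minimum fluorescence over baseline F0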
CHO-K1 Tl ctr = nonspecific thallium flux increase in parental CHO-K1, confirmation, counter-screen for KCNQ2 potentiator project, cell-based, FluxOR thallium flux, duplicate | shares compounds with KCNQ2 enhance | parental CHO-K1 cells, FluxOR thallium flux fluorescence; zero = vehicle mean+3SD, 100% = vehicle-minus-blank window | activity increase over 3SD of controls, % at 10 µM | 1,200 tested, 43% active;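 active means signal rise of at least 3 SD above the untreated control mean, in both duplicate wells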;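 further: counter screen of KCNQ2 potentiator hits so any rise reflects channel-independent effects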
KCNQ1 sel pot = human KCNQ1 channel potentiation off-target, confirmation, selectivity assay for KCNQ2 potentiator project, cell-based, CHO, FluxOR thallium flux. shares compounds with KCNQ2 enhance. CHO KCNQ1 stable, FluxOR thallium flux fluorescence; beyond 3SD, as % of vehicle-control signal. activation over 3SD threshold, % at 10 µM. 1,200 tested, 28% active;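 active means fluorescence ratio rise of at least 3 SD of vehicle wells above their mean, in both replicate wells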;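 further: 0% = vehicle mean plus 3 SD and 100% = vehicle minus unstimulated blank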
KCNQ2 pot conf = rat KCNQ2 channel potentiators, confirmation, cell-based, CHO, FluxOR thallium flux, duplicate; shares compounds with KCNQ2 enhance; CHO-KCNQ2 cells, FluxOR thallium flux fluorescence; potentiation, less the hit threshold, % at 10 µM; 1,200 tested, 68% active; AID 2287, 2010;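 active means fluorescence ratio rising 3 SD or more over the vehicle control mean in both replicates, plus primary screen hit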;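 further: peak minus minimum thallium fluorescence divided by baseline after K/Tl stimulus; 0% = vehicle mean plus 3 SD and 100% = vehicle minus unstimulated blank difference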
Kir21 spec = mouse Kir2.1 channel activation off-target, confirmation, selectivity assay for KCNQ2 potentiator project, cell-based, HEK293, FluxOR thallium flux; shares compounds with KCNQ2 enhance; activity over 3SD threshold, % at 10 µM; HEK293 Kir2.1, FluxOR thallium flux fluorescence; 1,200 tested, 2% active;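 active means fluorescence ratio rise of at least 3 SD above the vehicle-control mean, seen in both replicates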;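 further: 0% = vehicle mean plus 3 SD and 100% = vehicle minus no-stimulus blank window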
KCNQ2 W236L pot = potentiators of retigabine-insensitive KCNQ2 W236L, mechanism study for KCNQ2 potentiator project, cell-based, rat KCNQ2 W236L, CHO, automated patch clamp; current increase over 3SD of negative controls (%), hits give high values, % at 25 µM; shares compounds with KCNQ2 enhance; automated patch clamp current; 940 tested, 10% active;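 active means current increase at least 3 SD of the untreated controls above them in both duplicate recordings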
Active calls of the source: *; i = inactive; . = no result given.

SMILES	KCNQ2 inh	KCNQ2 enhance	Kir21 confirm	HEK293 Tl flux	others
O=C(COC(=O)C1(c2ccccc2F)CCCC1)NCc1cccs1	i	.	73%*	i
Cc1ccc(-n2nc3c(c2NC(=O)/C=C\c2ccc4c(c2)OCO4)CSC3)c(C)c1	i	.	.	.
O=S(=O)(/C(=C/c1ccc(C(F)(F)F)cc1)c1nc2ccccc2[nH]1)c1ccccc1	-7.8*	-7.8	i	i
COc1cccc(/C=N/NC(=O)CSc2nnc(C)n2-c2ccccc2)c1O	i	.	.	.
Oc1ccccc1CN1CCN(C(O)(c2ccccc2)c2ccccc2)CC1	i	.	66%*	i
Cc1nc2c(sc3nc(N4CCOCC4)c4c(c32)CC(C)(C)OC4)c(-c2ccc(Cl)cc2)c1C(=O)O	i	1.1	.	.
O=[N+]([O-])c1cccc(/C=N/N2CCN(Cc3ccccc3)CC2)c1	i	.	.	.
CCC(C)(C)n1nnnc1C(c1cc2cccc(C)c2[nH]c1=O)N1CCCC1 (configuration not stated)	i	.	.	.
CCN(CC)S(=O)(=O)c1cccc(C(=O)N[C@H](C(=O)NNC(=O)c2ccccc2)C(C)C)c1	i	8*	i	i	CHO-K1 Tl ctr=-25;KCNQ1 sel pot=0.2*;KCNQ2 pot conf=-23;Kir21 spec=-23
CCCOc1ccc(NC(=O)CC2C(=O)N(c3ccc(OCC)cc3)C(=S)N2C2CC2)cc1 (configuration not stated)	i	0.35	.	.
Cc1cc(C(=O)NCCc2ccccc2)c2cc(F)ccc2n1	i	.	.	.
Fc1ccc(-c2nc3ccccc3[nH]2)cc1	i	0.68	.	.
O=C(NC(=S)Nc1ccccc1Cl)c1csnn1	i	15*	i	408%*	CHO-K1 Tl ctr=79*;KCNQ1 sel pot=-19;KCNQ2 pot conf=72*;Kir21 spec=-18;KCNQ2 W236L pot=i
COc1ccc(C(=O)/C=C/c2cccs2)c(OC(=O)N2CCOCC2)c1	i	0.23	.	.
C=CCn1c(SCc2ccc(Br)cc2F)nc2cc(C(=O)O)ccc2c1=O	i	5.3*	i	i	CHO-K1 Tl ctr=-15;KCNQ1 sel pot=-20;KCNQ2 pot conf=-2;Kir21 spec=-29;KCNQ2 W236L pot=i
O=C(CCc1ccccc1)NCc1ccc2c(c1)OCO2	i	4.9	.	.
O=C(COc1ccc2cc(Br)ccc2c1Br)N1CCOCC1	i	9.5*	i	i	CHO-K1 Tl ctr=42*;KCNQ1 sel pot=-5;KCNQ2 pot conf=8.8*;Kir21 spec=-44;KCNQ2 W236L pot=i
C/C=C/c1ccc(OCCOc2cc(C=O)ccc2OC)c(OC)c1	i	0.03	.	.
CCOC(=O)c1c(-c2ccc(C)o2)csc1N	i	.	.	.
CCOc1cnn(-c2cc(Oc3ccc(C)cc3)ncn2)c(=O)c1Cl	i	0.83	.	.
O=C(Cc1ccc(Cl)c(Cl)c1)Nc1ccccc1N1CCOCC1	i	0.67	.	.
Cc1cc(C)c2cccc(N)c2n1	i	.	.	.
CCCSc1nc(N2CCOCC2)c2c(c1C#N)CC(C)(C)SC2	i	1.1	.	.
O=C(OCCN1CCN(C2=NS(=O)(=O)c3ccccc32)CC1)c1cccc(Br)c1	i	.	.	.
Nc1nonc1C(=O)N/N=C/c1cc2c(cc1Br)OCO2	i	.	.	.
SMILES	KCNQ2 inh	KCNQ2 enhance	Kir21 confirm	HEK293 Tl flux	others
CCOc1ccc(C(=O)NC(=S)N(Cc2ccccc2)Cc2ccccc2)cc1	i	20*	i	176%*	CHO-K1 Tl ctr=-13;KCNQ1 sel pot=-10;KCNQ2 pot conf=0.5*;Kir21 spec=-35;KCNQ2 W236L pot=i
CC1Cc2cc(/C=C3/SC(=S)NC3=O)ccc2O1 (configuration not stated)	i	10*	i	145%*	CHO-K1 Tl ctr=-13;KCNQ1 sel pot=-14;KCNQ2 pot conf=7.8*;Kir21 spec=-31;KCNQ2 W236L pot=4.5%*
CCOC(=O)N1CCN(c2nc(-c3ccccc3)c3cc(C)ccc3n2)CC1	i	.	.	.
CCN(CC)S(=O)(=O)c1ccc(NC(=O)CO/N=C(\N)c2ccccc2)cc1	i	0.26	.	.
COc1cc(C)ccc1OCCCCNCc1ccccc1	i	0.05	58%*	i
COc1cc2ncnc(NCCc3ccccc3)c2cc1OC	i	5.4*	i	131%*	CHO-K1 Tl ctr=11*;KCNQ1 sel pot=-9;KCNQ2 pot conf=-8;Kir21 spec=-21
COc1ccc(C2/C(=C(/O)c3ccc4c(c3)CC(C)O4)C(=O)C(=O)N2CCN2CCOCC2)cc1OC (configuration not stated)	i	.	.	.
O=C(CCS(=O)(=O)c1ccccc1)NC1CCCCC1	i	0.47	.	.
O=C(NC(=S)Nc1cccc(Cl)c1N1CCCCC1)c1ccco1	i	8.3*	i	i	CHO-K1 Tl ctr=44*;KCNQ1 sel pot=-10;KCNQ2 pot conf=6.2*;Kir21 spec=-29;KCNQ2 W236L pot=i
CCCCN(C(=O)CCn1c(=O)oc2ccccc21)c1ccccc1	i	.	49%*	i
O=C(NCCCNC(=O)c1c(Cl)cccc1Cl)c1c(Cl)cccc1Cl	i	1.8	.	.
COCCCNc1nc2ccccc2nc1NS(=O)(=O)c1cccc(C)c1	i	0.48	.	.
CC1=NN(C(N)=S)C(=O)C1N=Nc1ccc(Cl)cc1Cl (configuration not stated)	i	13*	i	i	CHO-K1 Tl ctr=-8;KCNQ1 sel pot=-16;KCNQ2 pot conf=-4;Kir21 spec=-30;KCNQ2 W236L pot=i
Cc1ccnc(NC(=O)CCc2c[nH]c3ccccc23)c1	i	.	.	.
C=CCNC(=O)c1ccc2c(c1)S(=O)(=O)c1ccccc1C2=O	i	0.99	.	.
COc1ccc(NC(=O)COc2ccccc2C)cc1S(=O)(=O)N1CCCCC1	i	.	.	.
